From PubChem BioAssay (Tox21)
Where “and” joins values, the source holds several entries; their conditions need not be identical. Equal values may be shown once. Inconclusive results are not listed. A call without a number means that no potency is given here. Some structures have more than one record in an assay (separate samples or runs), and their calls can disagree. Calls of active or inactive are those of the source. Unless noted, the call rests on the fitted dose curve; in most records, active means well fitted curve in the direction sought with a large enough effect in the repeat runs; inconclusive means weak or mixed curves; inactive means no such curve, though single readings can be large; an effect the other way counts as inactive or inconclusive.

Experiments:
[1] = target: Estrogen receptor (Homo sapiens) (UniProt P03372); assay: qHTS assay to identify small molecule antagonists of the estrogen receptor alpha (ER-alpha) signaling pathway using the BG1 cell line in the presence of 0.1 nM 17-beta-estradiol (AID 1259244); further: nearly all actives have a fitted effect of over 50% in size; further: potency means the concentration at half of the fitted maximal effect
Estrogen receptor (Homo sapiens), sequence (P03372 whole entry, looked up): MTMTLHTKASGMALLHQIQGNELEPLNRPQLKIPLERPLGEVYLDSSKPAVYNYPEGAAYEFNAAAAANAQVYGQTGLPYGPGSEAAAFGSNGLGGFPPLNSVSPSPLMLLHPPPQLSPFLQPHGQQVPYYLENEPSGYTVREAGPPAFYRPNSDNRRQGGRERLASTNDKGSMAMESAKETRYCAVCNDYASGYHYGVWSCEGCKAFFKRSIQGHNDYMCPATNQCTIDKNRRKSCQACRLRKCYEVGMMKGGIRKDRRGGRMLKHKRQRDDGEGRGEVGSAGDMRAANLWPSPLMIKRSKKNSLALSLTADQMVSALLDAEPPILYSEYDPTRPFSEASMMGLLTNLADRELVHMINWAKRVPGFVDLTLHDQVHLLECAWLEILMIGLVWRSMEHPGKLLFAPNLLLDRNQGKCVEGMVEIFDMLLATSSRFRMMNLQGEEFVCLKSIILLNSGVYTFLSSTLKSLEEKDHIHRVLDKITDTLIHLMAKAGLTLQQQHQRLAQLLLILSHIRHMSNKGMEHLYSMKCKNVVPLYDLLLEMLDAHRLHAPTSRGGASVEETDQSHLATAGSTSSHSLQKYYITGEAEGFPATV
In short: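 Seeding of stripped-serum-adapted VM7Luc4E2 cells, 24 h attachment, compound transfer, then 0.1 nM final 17beta-estradiol; after 22 h incubation, ONE-Glo reagent and luminescence reading.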

[2] = qHTS assay to identify small molecule phospholipidosis (PLD) inducers (AID 1259344; active means well fitted curve in the direction sought with a large enough effect; an effect the other way counts as inactive or inconclusive)
In short: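 Image-based: LipidTOX Red pit count/intensity per well and per cell; HepG2, 24 h compound at 37 C, PFA fixation, Hoechst counterstain.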

[3] = qHTS assay to identify small molecule HDAC inhibitors (AID 1259364); further: potency means the concentration at half of the fitted maximal effect;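 further: wild-type HCT-116 cells with endogenous class I/II HDAC activity; nearly all actives have a fitted effect of over 45% in size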
In short: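 After a 2 hr compound incubation (37C, 5% CO2), HCT-116 cells seeded at 1,500/well the day before received HDAC-Glo reagent; signal read as luminescence after 30 min at room temperature.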

[4] = qHTS assay to identify small molecule HDAC inhibitors - cell viability counter screen (AID 1259365); further: series mostly up to about 92 µM; nearly all actives have a fitted effect of over 50% in size
In short: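 Cytotoxicity was gauged in wild-type HCT-116 cells after a brief 2hr treatment with DMSO-dissolved compounds at 37C and 5% CO2, using CellTiter-Glo luminescence developed for 30min at room temperature.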

[5] = qHTS assay to identify small molecule agonists of the sonic hedgehog signaling (Shh) pathway (AID 1259368; calls by dose curve; further: nearly all actives have a fitted effect of over 15% in size; further: potency means the concentration at half of the fitted maximal effect)
In short: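 Stable NIH/3T3 Gli1-Luc reporter clone; 24 hr cpd exposure after a 4 hr settling period; luminescence endpoint.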

[6] = qHTS assay to identify small molecule antagonists of the sonic hedgehog signaling (Shh) pathway (AID 1259369; calls by dose curve; further: nearly all actives have a fitted effect of over 45% in size; further: potency means the concentration at half of the fitted maximal effect)
In short: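 Gli1 transcriptional reporter (firefly Luc) in NIH/3T3 background, conditioned-medium activated. 24hr exposure, luminescence endpoint.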

[7] = qHTS assay to identify small molecule agonists of the sonic hedgehog signaling (Shh) pathway - cell viability counter screen (AID 1259366); further: nearly all actives have a fitted effect of over 50% in size; further: potency means the concentration at half of the fitted maximal effect
In short: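 Stable Gli1-Luc NIH/3T3 clone, 2,000 cells/well. Compound exposure 24hr at 37C. Read-out: CellTiter-Fluor fluorescence.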

[8] = qHTS assay to identify small molecule antagonists of the sonic hedgehog signaling (Shh) pathway - cell viability counter screen (AID 1259367); further: nearly all actives have a fitted effect of over 55% in size; further: potency means the concentration at half of the fitted maximal effect
In short: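 Tox21 library chemicals were tested on a Gli1-Luc NIH/3T3 clone (2,000 cells/well) stimulated by conditioned medium; viability was quantified as fluorescence from CellTiter-Fluor reagent added at 23 hr.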

[9] = target: Androgen receptor (Homo sapiens) (UniProt P10275); assay: qHTS assay to identify small molecule antagonists of the androgen receptor (AR) signaling pathway using the MDA cell line in the presence of 0.5 nM R1881 (AID 1259243); further: nearly all actives have a fitted effect of over 50% in size; further: potency means the concentration at half of the fitted maximal effect
Androgen receptor (Homo sapiens), sequence (P10275 whole entry, looked up): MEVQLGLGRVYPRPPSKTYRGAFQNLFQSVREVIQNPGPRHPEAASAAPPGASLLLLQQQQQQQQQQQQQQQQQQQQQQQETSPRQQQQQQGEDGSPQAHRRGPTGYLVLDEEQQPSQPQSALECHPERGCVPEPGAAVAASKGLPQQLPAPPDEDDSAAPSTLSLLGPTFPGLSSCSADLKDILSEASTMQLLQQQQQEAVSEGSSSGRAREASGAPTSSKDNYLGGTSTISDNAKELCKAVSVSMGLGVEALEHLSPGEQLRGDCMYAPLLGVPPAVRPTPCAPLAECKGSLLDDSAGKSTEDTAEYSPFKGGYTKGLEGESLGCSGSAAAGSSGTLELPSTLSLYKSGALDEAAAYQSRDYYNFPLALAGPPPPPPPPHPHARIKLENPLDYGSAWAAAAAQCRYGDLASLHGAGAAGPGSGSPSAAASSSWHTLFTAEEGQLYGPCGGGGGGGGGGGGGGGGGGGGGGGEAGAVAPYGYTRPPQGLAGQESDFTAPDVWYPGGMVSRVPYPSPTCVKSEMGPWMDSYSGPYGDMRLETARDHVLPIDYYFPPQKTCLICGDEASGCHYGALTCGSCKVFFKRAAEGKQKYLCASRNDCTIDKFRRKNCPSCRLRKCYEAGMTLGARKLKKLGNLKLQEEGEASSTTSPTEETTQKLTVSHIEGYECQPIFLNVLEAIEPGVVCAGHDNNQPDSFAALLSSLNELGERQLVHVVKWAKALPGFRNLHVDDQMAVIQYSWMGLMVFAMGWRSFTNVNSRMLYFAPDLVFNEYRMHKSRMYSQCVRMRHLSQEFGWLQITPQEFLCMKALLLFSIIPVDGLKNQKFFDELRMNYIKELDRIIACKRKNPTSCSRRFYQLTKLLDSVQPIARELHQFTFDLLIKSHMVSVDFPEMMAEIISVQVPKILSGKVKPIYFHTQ
In short: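 Cells: MDA-kb2 (MMTV-luc). Stimulus: 0.5 nM R1881. Time: 16 hr, 37C, no CO2. Detection: ONE-Glo luminescence after 30 min at RT.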

SMILES | Potency [1] | Potency [2] | Potency [3] | Potency [4] | Potency [5] | Potency [6] | Potency [7] | Potency [8] | Potency [9]
CCN(CC)CCNc1ccc(CO)c2sc3ccccc3c(=O)c12 | inactive | inactive | inactive | inactive | inactive | 13.3 µM (active) | – | – | –
CC(COC(=O)c1ccccc1)OC(=O)c1ccccc1 (centres undefined) | inactive | – | inactive | inactive | inactive | – | inactive | inactive | –
COc1cc(C(=O)NS(=O)(=O)c2ccccc2C)ccc1Cc1cn(C)c2ccc(NC(=O)OC3CCCC3)cc12 | inactive | inactive | inactive | inactive | inactive | inactive | inactive | inactive | –
CCCCN(CCCC)CCC(O)c1cc2c(Cl)cc(Cl)cc2c2cc(C(F)(F)F)ccc12 (centres undefined) | inactive | – | inactive | inactive | inactive | – | inactive | inactive | –
C=CC(=O)OCCN(CC)CC | inactive | – | inactive | inactive | inactive | inactive | inactive | inactive | –
COc1cc(C=C2CCC/C(=C\c3ccc(O)c(OC)c3)C2=O)ccc1O | – | inactive | inactive | inactive | 26.6 µM (active) | – | – | 23.7 µM (active) | 9.44 µM (active)
CCOC(=O)[C@@](C)(N)Cc1ccc(O)c(O)c1 | inactive | inactive | – | inactive | – | – | inactive | – | –
CCCCOc1ccc(C(=O)CCN2CCCCC2)cc1 | inactive | inactive | – | inactive | inactive | inactive | – | inactive | –
CSc1ccc2c(c1)N(CCC1CCCCN1C)c1ccccc1S2 (centres undefined) | 54.3 µM (active) and inactive | inactive | inactive | inactive | inactive | 5.43 µM (active) and 11.9 µM (active) | 15.3 µM (active) and 29.8 µM (active) | 21.6 µM (active) and 29.8 µM (active) | –
C=C(C)CCCC | inactive | – | inactive | inactive | inactive | – | inactive | inactive | inactive
CC1CCCCN1CCCOC(=O)c1ccc(OC2CCCCC2)cc1 (centres undefined) | – | – | inactive | inactive | inactive | – | inactive | inactive | –
Cc1cccc(C)c1NC(=O)CN1CCN(CCCC(c2ccc(F)cc2)c2ccc(F)cc2)CC1 | – | – | inactive | inactive | inactive | – | – | – | –
CC(=O)C=O | inactive | – | inactive | inactive | inactive | inactive | inactive | inactive | –
NCCCCCCNCCCCCCN | inactive | – | inactive | inactive | inactive | – | – | – | –
C/C=C/C=N/NC(=O)c1ccncc1 | – | inactive | inactive | inactive | inactive | inactive | – | 26.6 µM (active) | –
Nc1cc(Cl)c([N+](=O)[O-])cc1O | – | – | inactive | inactive | inactive | – | – | – | –

SMILES | Potency [1] | Potency [2] | Potency [3] | Potency [4] | Potency [5] | Potency [6] | Potency [7] | Potency [8] | Potency [9]
CCC(C)C(=O)OC (centres undefined) | inactive | – | inactive | inactive | inactive | inactive | inactive | inactive | –
COC(=O)C1=C(C)NC(C)=C(C(=O)OCCCN2CCC(c3ccccc3)(c3ccccc3)CC2)C1c1cccc([N+](=O)[O-])c1 (centres undefined) | – | – | inactive | inactive | inactive | 33.5 µM (active) | 26.6 µM (active) | – | –
COC(=O)CC#N | inactive | – | inactive | inactive | inactive | inactive | inactive | inactive | –
Cc1c(-c2ccc(O)cc2)n(Cc2ccc(OCCN3CCCCCC3)cc2)c2ccc(O)cc12 | – | – | inactive | inactive | inactive | 11.9 µM (active) | 13.3 µM (active) | 26.6 µM (active) | –
CCO[Si](CCCSSSSCCC[Si](OCC)(OCC)OCC)(OCC)OCC | inactive | – | inactive | inactive | inactive | inactive | inactive | inactive | –
CSc1c(Cl)c(Cl)c(Cl)c(Cl)c1Cl | – | – | – | inactive | inactive | inactive | inactive | inactive | –
C=C(C)C(=O)OCCC[Si](Cl)(Cl)Cl | – | – | – | inactive | inactive | – | inactive | inactive | –
CN1CCN(C2Cc3ccccc3Sc3ccc(Cl)cc32)CC1 (centres undefined) | inactive | – | inactive | inactive | inactive | 6.68 µM (active) | – | – | –
CC(=O)OC(OC(C)=O)c1ccc([N+](=O)[O-])o1 | – | – | inactive | – | – | 8.78 µM (active) | 22.1 µM (active) | 24.8 µM (active) | –
OCCC(O)CO (centres undefined) | inactive | – | inactive | inactive | inactive | inactive | inactive | inactive | –
CCN(CC)CCCN(c1ccccc1)C1Cc2ccccc2C1 | inactive | – | inactive | inactive | inactive | 15 µM (active) | inactive | inactive | –
CCOC(=O)N1CCC(=C2c3ccc(Cl)cc3CCc3cccnc32)CC1 | 61.1 µM (active) | – | inactive | inactive | inactive | 43.3 µM (active) and 13.3 µM (active) | 61.1 µM (active) | inactive | –
COc1cccc(CCc2ccccc2OCC(CN(C)C)OC(=O)CCC(=O)O)c1 (centres undefined) | inactive | – | inactive | inactive | inactive | 16.8 µM (active) | – | inactive | –
CC1=C(/C=C/C(C)=C/C=C/C(C)=C\C=O)C(C)(C)CCC1 | – | – | inactive | inactive | inactive | 25.8 µM (active) | – | – | –
Cc1c(C)n(Cc2ccccc2)c2ccc(C(=O)OCCN(C)C)cc12 | – | – | – | inactive | inactive | 6.68 µM (active) | – | inactive | –
CN(C)c1ccc(N=Nc2ccccc2C(=O)O)cc1 | inactive | – | 8.63 µM (active) | inactive | inactive | 2.17 µM (active) | 21.7 µM (active) | 24.3 µM (active) | –
